# Assay results as given in PubChem BioAssay.
# Where “and” joins values, the source holds several entries; their conditions need not be identical. Identical values can stand only once. Unmarked numbers belong to inactive results. Calls of active or inactive are those of the source. Unless noted, no rule for the calls is given here.
# How the values were obtained:
# [1] = compounds altering circadian rhythm period length – cell-based, LOPAC library, luminescence reporter (AID 2774); details: circadian reporter cells, at 7 µM, actives lie on both sides;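 also: values are relative to mean of DMSO wells on each plate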
# [2] = antimalarial activity against Dd2 strain (AID 2302;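 active = growth inhibition above 50% at the single 2 µM test dose, taken to imply half-maximal potency below 2 µM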;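 also: 0% = DMSO untreated growth and 100% = chloroquine plus artemisinin killed control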); details: P. falciparum Dd2 in RBCs, LDH growth readout, 72 h; at 2 µM; active compounds read high
# [3] = human hepatoma cell viability loss – ATP luminescence, cytotoxicity control for P. falciparum antimalarial project, primary screen (AID 2303;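 active = inhibition above 50%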;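 also: 0% = DMSO wells and 100% = digitonin-killed cells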); details: HepG2 viability, 24-48 h, at 10 µM, active compounds read high
# [4] = molecular target: L-lactate dehydrogenase (Plasmodium falciparum (isolate CDC / Honduras)) (UniProt Q27743); assay: PfLDH activity inhibition – cell lysate, 3D7 strain, counter-screen for P. falciparum growth inhibition project (AID 2304);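 also: 0% = vehicle and 100% = reference inhibitor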; details: P. falciparum 3D7 crude extract, LDH APAD/NBT absorbance; at 2 µM; active compounds read high
# [5] = inhibition of 3D7 malaria parasite growth – strain 3D7 (AID 2306);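 also: 0% = DMSO wells and 100% = chloroquine plus artemisinin control wells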; details: P. falciparum 3D7 erythrocytic growth, LDH absorbance, 72 h; at 2 µM; active compounds read high
# Chain of L-lactate dehydrogenase (Plasmodium falciparum (isolate CDC / Honduras)) (Q27743 whole entry, looked up): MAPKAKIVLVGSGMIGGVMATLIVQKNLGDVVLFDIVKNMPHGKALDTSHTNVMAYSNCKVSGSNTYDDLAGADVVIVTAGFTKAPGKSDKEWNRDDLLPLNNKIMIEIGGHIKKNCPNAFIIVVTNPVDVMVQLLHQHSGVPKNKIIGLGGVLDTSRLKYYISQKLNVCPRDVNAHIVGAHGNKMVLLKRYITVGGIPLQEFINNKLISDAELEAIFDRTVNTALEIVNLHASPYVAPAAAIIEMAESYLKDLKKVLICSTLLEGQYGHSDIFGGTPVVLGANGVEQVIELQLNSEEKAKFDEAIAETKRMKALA
Structure (SMILES),period change [1] [h],growth inhibition [2],inhibition [3],inhibition [4],growth inhibition [5]
CC1(NCC(O)COc2cccc3[nH]ccc23)CCC(C(C)(C)NC(=O)CBr)CC1 (configuration not stated),-0.095,–,–,–,–
Oc1ccc(C=NNC(=S)Nc2cccc3ccccc23)c(O)c1,–,72% (active),8%,-4%,89% (active)
CCC[C@@H]([C@@H](CC(C)C)C(=O)N[C@@H](CCCCNC(=O)OCc1ccccc1)C(=O)Nc1ncccn1)N(O)C=O,–,98% (active),3%,4%,100% (active)
Cc1cc(C)c2c(c1)C(=NO)CCN2,–,2%,2%,7%,94% (active)
CCOc1cc(C=Cc2nc3ccccc3c(=O)[nH]2)cc(Cl)c1O,–,90% (active),25%,2%,83% (active)
COc1ccc(Nc2nc(NN=Cc3cc(Br)c(O)cc3O)nc(Nc3ccc([N+](=O)[O-])cc3)n2)cc1,–,23%,30%,4%,97% (active)
CCCC[C@@H](C(=O)NCc1ccccc1C(F)(F)F)N1C(=O)CCC1C(=O)Nc1ccc([N+](=O)[O-])cc1 (some centres not stated),–,2%,7%,0%,94% (active)
O=C(/C=C/c1ccc(Cl)c(Cl)c1)NCCCCCN1CC[C@H](c2c[nH]c3ccccc23)[C@H](O)C1,–,9%,12%,-5%,96% (active)
ON=C1CCc2cc(-c3nc(-c4ccc(OCCN5CCCCC5)cc4)[nH]c3-c3ccncc3)ccc21,–,54% (active),73% (active),3%,99% (active)
CC[C@@H]([C@@H](CC(C)C)C(=O)N[C@@H](CCCCNC(=O)OCc1ccccc1)C(=O)Nc1ccccn1)N(O)C=O,–,99% (active),-7%,-8%,98% (active)
N=C1Sc2ccccc2C2=NCCCN12,-0.035,–,–,–,–
O=C(NC=Nc1cc([N+](=O)[O-])c(-c2ccncc2)n1-c1ccccc1)c1cccc(O)c1,–,56% (active),2%,4%,100% (active)
CCCC(=O)NCCc1c2n(c3ccc(OC)cc13)Cc1ccccc1-2,0.125,–,–,–,–
O=[N+]([O-])c1ccc(Nc2nc(NN=Cc3cc(Cl)cc(Cl)c3O)nc(Nc3ccccc3)n2)cc1,–,72% (active),29%,-6%,100% (active)
Oc1c(C=Nn2cnnc2)sc2ccccc12,–,68% (active),-4%,0%,93% (active)
COc1ccc2ncc(F)c(CCN3C[C@H](CNCc4nc5c(cc4Cl)OCC(=O)N5)[C@H](O)C3)c2n1,–,15% and 23% and 30%,13% and 5% and 12%,0% and -2% and 2%,93% (active) and 90% (active)
CN(C)C(=S)NN=Cc1cccc(O)c1O,–,55% (active),11%,-2%,91% (active)
COc1cc(C=NNc2ccnc3cc(Cl)ccc23)ccc1O,–,100% (active),15%,-7%,101% (active)
COc1ccc(Nc2nc(NN=Cc3cc(Cl)ccc3O)nc(Nc3ccccc3)n2)cc1,–,10%,55% (active),0%,100% (active)
NC(=S)NCCCC(N)C(=O)O (configuration not stated),-0.05,–,–,–,–
CCCCCCCCCCCCCCCCOCC(COCC(F)(F)F)OP(=O)(O)OCO (configuration not stated),0.01,–,–,–,–
CCOc1cc(C=NNc2nc(C)cc(-n3nc(C)cc3C)n2)ccc1O,–,52% (active),46%,2%,93% (active)
CCN(CC)C(C)C(=O)N1c2ccccc2Sc2ccccc21 (configuration not stated),0.095,–,–,–,–
O=[N+]([O-])c1ccc(-c2nc3ccc(C4=N[C@H]5CCCC[C@H]5N4)cc3[nH]2)cc1,–,30%,-1%,3%,100% (active)
CO[C@H](C)[C@H](NC(=O)[C@H](CC(C)C)[C@H](CCC(F)(F)F)N(O)C=O)C(=O)Nc1nccs1,–,96% (active),0%,1%,99% (active)
CCCCCC(C)C(C)c1cc(O)c2c(c1)OC(C)(C)CC2=Cc1ccncc1 (configuration not stated),–,78% (active),-8%,2%,100% (active)

Structure (SMILES),period change [1] [h],growth inhibition [2],inhibition [3],inhibition [4],growth inhibition [5]
COc1ccc2nc(/N=C(/N)NC(=O)Nc3ccccc3)nc(C)c2c1,–,15%,3%,-1%,90% (active)
Cc1[nH]c2c(c(=O)c1Cl)-c1ccc(Oc3cccc(C(F)(F)F)c3)cc1C2=O,–,97% (active),25%,2%,98% (active)
CN(C)C[C@H](O)[C@@H](c1ccccc1)c1ccc(Cl)cc1,–,4%,4%,2%,99% (active)
CCn1c(C=Cc2cc(Br)ccc2O)nc2ccccc2c1=O,–,95% (active),6%,-5%,95% (active)
O=[N+]([O-])c1ccc(C=NO)nc1,–,98% (active),80% (active),2%,80% (active)
O=C(/C=C/c1ccc(Cl)c(Cl)c1)NCCCCCN1CC[C@H](c2c[nH]c3ccccc23)[C@@H](O)C1,–,-2%,34%,-3%,99% (active)
CN(Cc1cnc2nc(N)nc(N)c2n1)c1ccc(C(=O)N[C@H](CCC(=O)O)C(=O)O)cc1,0.095,44%,65% (active),-4%,92% (active)
Oc1ccc(-c2nc(-c3ccc4oc5ccc(-c6[nH]c(-c7ccc(O)cc7)nc6-c6ccccc6)cc5c4c3)c(-c3ccccc3)[nH]2)cc1,–,71% (active),-2%,3%,84% (active)
N=C(N)c1ccc(C=Cc2ccc(C(=N)N)cc2O)cc1,–,80% (active),10%,4%,92% (active)
Cc1cc(-c2cc(-c3ccc(OCCN(C)C)cc3)[nH]c2-c2ccc3c(c2)CCC3=NO)ccn1,–,92% (active),-13%,-3%,100% (active)
CCN1CCN(c2cc(C)c3cc(NC(=O)c4ccc(C(C)(C)C)cc4)ccc3n2)CC1,–,–,34%,-3%,85% (active)
Cc1ccc(-c2cncc(-c3cc(NC4CCN(Cc5ccccc5)CC4)nc(-c4ccccc4)n3)c2)cc1,–,66% (active),-2%,-4%,100% (active)
NC(N)=NCCSSCCN=C(N)N,0.065,–,–,–,–
O=C(O)[C@@H]1C[C@H](C(=O)O)N1,-0.02,–,–,–,–
NC(=NCc1ccc(Cl)c(Cl)c1)NC(=O)c1nc(Cl)c(N)nc1N,0.175,–,–,–,–
Cc1ccc(OCC(O)C(C)NC(C)C)c2c1CCC2 (configuration not stated),0.02,–,–,–,–
O=C(O)[C@@H]1C[C@@H](C(=O)O)N1,-0.1,–,–,–,–
CN1CCc2c(cc(O)c(O)c2Cl)C(c2cccc(Cl)c2)C1 (configuration not stated),0.165,–,–,–,–
NCCCCNS(=O)(=O)c1cccc2c(Cl)cccc12,0.09,–,–,–,–
CCCCCCCCCCCCCCCCCC(=O)NCC(COP(=O)([O-])OCC[N+](C)(C)C)OCC (configuration not stated),0.195,–,–,–,–
CC(COc1ccc(/C=C/c2ccccc2)cc1)[N+](C)(C)C (configuration not stated),-0.13,–,–,–,–
N#C/C(=C\c1c[nH]c2ccccc12)C(=O)c1ccc(O)c(O)c1,0.275,–,–,–,–
Cc1ccccc1N1CCN(S(=O)(=O)C[C@]23CCC(CC2NC(=O)[C@@H](N)CCS(C)(=O)=O)C3(C)C)CC1 (some centres not stated),-0.06,–,–,–,–
CNC(=O)[C@H]1O[C@@H](n2cnc3c(N)ncnc32)C(O)[C@H]1O (some centres not stated),0.045,–,–,–,–
CC(C)CN(C)c1nc(N)c(C(=O)N=C(N)N)nc1Cl,0,–,–,–,–
